Test results published in the supplement of paper PMC10849652.
Of roughly 7,900 targets only a part is listed; those with a hit were picked by preference. About 0.6% of all pairs of compound and target were hits.

Assays:
Assay in all cases: log2 fold change, soluble protein after heating vs DMSO (PISA); higher = thermal stabilisation; K562 cells, 10 uM, 30 min; active = over 0.2 and 3.5 SD of the protein, either way, in both replicates (recomputed)
[1] = compound: C1=CC=C(C=C1)[C@H](COC2=CC3=C(C=C2)NC(=O)N3)NC(=O)C4=CC=CN(C4=O)CC5=CC(=C(C=C5)F)F
Procedure, shortened: (§1)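 For each measurement, 10 μM compound was applied for 30 min to K562 cells at 2×10^6 cells/mL. Aliquots were heated for 3 min across 48°C-58°C, pooled, and extracted in PBS with 0.5% NP-40 at 4°C; the supernatant after 21,000xg for 90 min was soluble protein. This was quantified by TMTpro 16plex LC-MS/MS with channel sums equalised, and thermal stability was reported relative to control samples from duplicates, on a log2 fold-change scale.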

[2] = compound: CC1=C(SC2=C1C(=N[C@H](C3=NN=C(N32)C)CC(=O)N)C4=CC=C(C=C4)Cl)C
Procedure, shortened: as §1

[3] = compound: CC1=C2C(=CC=C1)N=C(N(C2=O)C3=CC=CC=C3C)CN4C=NC5=C(N=CN=C54)N
Procedure, shortened: as §1

[4] = compound: Cc1sc2c(c1C)C(c1ccc(Cl)cc1)=N[C@@H](CC(=O)OC(C)(C)C)c1nnc(C)n1-2
Procedure, shortened: as §1

[5] = compound: c1ccc([C@@H]2C[C@H]2NC2CCNCC2)cc1
Procedure, shortened: as §1

Measured: log2 fold change

PSMC5 (UniProt P62195)
UniProt P62195, sequence (P62195 whole entry, looked up): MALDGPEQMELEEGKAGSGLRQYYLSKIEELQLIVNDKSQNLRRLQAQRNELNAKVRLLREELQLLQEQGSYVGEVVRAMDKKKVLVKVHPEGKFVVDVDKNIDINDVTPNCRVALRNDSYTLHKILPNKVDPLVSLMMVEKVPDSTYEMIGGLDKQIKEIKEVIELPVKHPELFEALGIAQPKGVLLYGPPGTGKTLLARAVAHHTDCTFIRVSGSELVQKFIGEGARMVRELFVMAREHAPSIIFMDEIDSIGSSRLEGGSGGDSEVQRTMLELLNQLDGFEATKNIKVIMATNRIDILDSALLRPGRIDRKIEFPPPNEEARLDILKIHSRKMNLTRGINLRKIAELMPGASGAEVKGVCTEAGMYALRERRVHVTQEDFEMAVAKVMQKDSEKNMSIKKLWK
inactive: [1] 0.017 | [2] -0.087 | [3] -0.045 | [4] 0.006 | [5] 0.01

PDLIM7 (UniProt Q9NR12)
inactive: [1] -0.04 | [2] 0.044 | [3] 0.092 | [4] -0.023 | [5] -0.011

PSMD13 (UniProt Q9UNM6)
inactive: [1] -0.008 | [2] -0.096 | [3] -0.046 | [4] -0.028 | [5] 0

PRPF31 (UniProt Q8WWY3)
inactive: [1] -0.07 | [2] 0.028 | [3] 0.174 | [4] -0.087 | [5] 0.005

PLBD2 (UniProt Q8NHP8)
inactive: [1] 0.011 | [2] 0.01 | [3] 0.01 | [4] -0.006 | [5] 0.007

PIR (UniProt O00625)
inactive: [1] 0.016 | [2] 0.064 | [3] 0.027 | [4] -0.029 | [5] 0.002

PSMB6 (UniProt P28072)
inactive: [1] 0.023 | [2] -0.057 | [3] -0.015 | [4] 0.019 | [5] 0.081

PDSS2 (UniProt Q86YH6)
inactive: [1] -0.066 | [2] 0.052 | [3] 0.085 | [4] 0.005 | [5] 0.094

PDCD2L (UniProt Q9BRP1)
inactive: [1] -0.031 | [2] 0.055 | [3] 0.109 | [4] 0.021 | [5] 0.091

PHKG2 (UniProt P15735)
inactive: [1] 0.028 | [2] -0.033 | [3] 0.013 | [4] 0.051 | [5] 0.026

PPP4R3B (UniProt Q5MIZ7)
inactive: [1] -0.014 | [2] 0.069 | [3] 0.134 | [4] 0.003 | [5] -0.005

POLR3D (UniProt P05423)
inactive: [1] 0.008 | [2] -0.072 | [3] -0.013 | [4] 0.056 | [5] 0.096

PIKFYVE (UniProt Q9Y2I7)
UniProt Q9Y2I7, sequence (Q9Y2I7 whole entry, looked up): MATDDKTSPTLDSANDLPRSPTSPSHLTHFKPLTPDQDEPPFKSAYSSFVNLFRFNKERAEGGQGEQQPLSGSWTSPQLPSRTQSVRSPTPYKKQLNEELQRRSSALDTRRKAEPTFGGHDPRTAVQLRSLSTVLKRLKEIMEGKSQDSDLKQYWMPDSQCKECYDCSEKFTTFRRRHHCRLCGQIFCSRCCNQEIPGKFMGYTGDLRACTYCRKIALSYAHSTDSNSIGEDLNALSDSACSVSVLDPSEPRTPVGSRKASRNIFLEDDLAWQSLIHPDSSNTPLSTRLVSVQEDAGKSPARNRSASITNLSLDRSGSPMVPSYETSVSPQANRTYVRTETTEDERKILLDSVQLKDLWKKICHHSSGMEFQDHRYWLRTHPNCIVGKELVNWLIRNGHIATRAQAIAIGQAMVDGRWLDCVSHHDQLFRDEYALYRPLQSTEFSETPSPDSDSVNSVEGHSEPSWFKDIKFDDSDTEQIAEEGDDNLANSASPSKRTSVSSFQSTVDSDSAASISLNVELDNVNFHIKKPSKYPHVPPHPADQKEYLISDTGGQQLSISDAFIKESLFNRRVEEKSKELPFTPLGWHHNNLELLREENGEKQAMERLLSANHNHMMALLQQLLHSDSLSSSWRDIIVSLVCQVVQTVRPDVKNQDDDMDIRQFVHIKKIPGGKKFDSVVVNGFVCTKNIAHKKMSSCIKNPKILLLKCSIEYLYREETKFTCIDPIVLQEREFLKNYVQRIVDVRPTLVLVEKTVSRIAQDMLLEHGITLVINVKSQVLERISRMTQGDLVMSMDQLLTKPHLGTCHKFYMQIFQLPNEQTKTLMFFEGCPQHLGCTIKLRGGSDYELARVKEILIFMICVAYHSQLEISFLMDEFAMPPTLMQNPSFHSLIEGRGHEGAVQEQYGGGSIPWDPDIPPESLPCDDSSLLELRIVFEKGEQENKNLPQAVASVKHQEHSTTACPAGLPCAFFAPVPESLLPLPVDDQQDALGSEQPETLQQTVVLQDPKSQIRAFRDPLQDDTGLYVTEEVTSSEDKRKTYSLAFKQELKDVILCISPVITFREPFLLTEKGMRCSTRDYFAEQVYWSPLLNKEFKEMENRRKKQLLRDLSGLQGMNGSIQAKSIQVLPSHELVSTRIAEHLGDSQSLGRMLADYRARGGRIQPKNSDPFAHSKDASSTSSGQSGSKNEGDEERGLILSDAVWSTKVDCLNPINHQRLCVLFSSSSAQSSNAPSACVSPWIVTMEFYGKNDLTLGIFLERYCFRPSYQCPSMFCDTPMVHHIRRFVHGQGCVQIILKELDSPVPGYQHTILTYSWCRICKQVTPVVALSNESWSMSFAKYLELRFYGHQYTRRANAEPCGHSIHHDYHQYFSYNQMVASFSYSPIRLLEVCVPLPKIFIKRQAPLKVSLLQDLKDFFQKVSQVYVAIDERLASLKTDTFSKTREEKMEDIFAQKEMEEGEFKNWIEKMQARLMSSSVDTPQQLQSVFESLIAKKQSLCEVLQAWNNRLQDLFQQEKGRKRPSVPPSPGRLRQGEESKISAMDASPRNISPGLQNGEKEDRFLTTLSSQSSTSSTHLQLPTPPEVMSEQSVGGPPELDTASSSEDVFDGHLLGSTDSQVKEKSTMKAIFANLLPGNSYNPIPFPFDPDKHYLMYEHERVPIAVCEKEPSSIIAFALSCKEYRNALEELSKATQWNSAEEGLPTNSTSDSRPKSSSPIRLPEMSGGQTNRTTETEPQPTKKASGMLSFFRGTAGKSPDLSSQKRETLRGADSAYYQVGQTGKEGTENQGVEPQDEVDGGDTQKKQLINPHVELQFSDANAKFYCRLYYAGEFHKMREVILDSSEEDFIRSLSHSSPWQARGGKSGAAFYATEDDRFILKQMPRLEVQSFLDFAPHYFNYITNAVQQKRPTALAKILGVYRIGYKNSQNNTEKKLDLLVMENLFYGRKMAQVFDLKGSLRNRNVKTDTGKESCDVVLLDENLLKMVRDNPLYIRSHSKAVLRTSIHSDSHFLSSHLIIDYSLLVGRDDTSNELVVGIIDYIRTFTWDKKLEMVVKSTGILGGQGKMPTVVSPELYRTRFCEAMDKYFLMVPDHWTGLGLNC
inactive: [1] -0.077 | [2] 0.106 | [3] 0.111 | [4] 0.068 | [5] -0.009

PRPSAP2 (UniProt O60256)
inactive: [1] 0.009 | [2] -0.026 | [3] -0.027 | [4] -0.012 | [5] 0

PSPC1 (UniProt Q8WXF1)
inactive: [1] -0.023 | [2] -0.029 | [3] 0.038 | [4] -0.032 | [5] 0.015

PCBP1 (UniProt Q15365)
inactive: [1] -0.045 | [2] 0.047 | [3] 0.048 | [4] -0.03 | [5] 0

PFDN1 (UniProt O60925)
UniProt O60925, sequence (O60925 whole entry, looked up): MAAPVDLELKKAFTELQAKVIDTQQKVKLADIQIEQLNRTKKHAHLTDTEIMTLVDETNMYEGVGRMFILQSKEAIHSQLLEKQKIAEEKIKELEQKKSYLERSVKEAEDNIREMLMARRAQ
inactive: [1] -0.102 | [2] 0.155 | [3] 0.061 | [4] -0.171 | [5] -0.061

PDCD6 (UniProt O75340)
inactive: [1] -0.024 | [2] 0.057 | [3] 0.107 | [4] -0.052 | [5] 0.003

PSMD7 (UniProt P51665)
inactive: [1] 0.033 | [2] -0.102 | [3] -0.024 | [4] 0.034 | [5] 0

PCTP (UniProt Q9UKL6)
inactive: [1] -0.033 | [2] -0.101 | [3] 0.028 | [4] -0.023 | [5] 0.018

PPID (UniProt Q08752)
inactive: [1] -0.079 | [2] 0.031 | [3] 0.036 | [4] -0.035 | [5] -0.031

POLR2I (UniProt P36954)
inactive: [1] 0.063 | [2] 0.104 | [3] -0.163 | [4] 0.194 | [5] -0.035

POLR2C (UniProt P19387)
inactive: [1] -0.091 | [2] 0.125 | [3] -0.023 | [4] 0.155 | [5] -0.092

PMVK (UniProt Q15126)
inactive: [1] -0.156 | [2] 0.004 | [3] 0.116 | [4] 0.063 | [5] 0.028

PDCD6IP (UniProt Q8WUM4)
inactive: [1] -0.131 | [2] 0.05 | [3] 0.119 | [4] -0.029 | [5] -0.04

PSMC2 (UniProt P35998)
inactive: [1] 0.031 | [2] -0.085 | [3] -0.092 | [4] 0.002 | [5] 0.001

QRSL1 (UniProt Q9H0R6)
inactive: [1] -0.01 | [2] 0.142 | [3] 0.147 | [4] 0.05 | [5] 0.041

QKI (UniProt Q96PU8)
inactive: [1] -0.016 | [2] 0.039 | [3] 0.105 | [4] -0.082 | [5] 0.01

PPOX (UniProt P50336)
inactive: [1] 0.385 | [2] 0.092 | [3] 0.129 | [4] 0.04 | [5] -0.045

PAK4 (UniProt O96013)
inactive: [1] -0.005 | [2] 0.045 | [3] 0.102 | [4] -0.02 | [5] -0.016

PRKAB1 (UniProt Q9Y478)
inactive: [1] 0.011 | [2] 0.037 | [3] -0.024 | [4] -0.093 | [5] -0.037

PBK (UniProt Q96KB5)
inactive: [1] -0.06 | [2] 0.016 | [3] 0.067 | [4] 0.023 | [5] -0.016

PI4K2B (UniProt Q8TCG2)
UniProt Q8TCG2, sequence (Q8TCG2 whole entry, looked up): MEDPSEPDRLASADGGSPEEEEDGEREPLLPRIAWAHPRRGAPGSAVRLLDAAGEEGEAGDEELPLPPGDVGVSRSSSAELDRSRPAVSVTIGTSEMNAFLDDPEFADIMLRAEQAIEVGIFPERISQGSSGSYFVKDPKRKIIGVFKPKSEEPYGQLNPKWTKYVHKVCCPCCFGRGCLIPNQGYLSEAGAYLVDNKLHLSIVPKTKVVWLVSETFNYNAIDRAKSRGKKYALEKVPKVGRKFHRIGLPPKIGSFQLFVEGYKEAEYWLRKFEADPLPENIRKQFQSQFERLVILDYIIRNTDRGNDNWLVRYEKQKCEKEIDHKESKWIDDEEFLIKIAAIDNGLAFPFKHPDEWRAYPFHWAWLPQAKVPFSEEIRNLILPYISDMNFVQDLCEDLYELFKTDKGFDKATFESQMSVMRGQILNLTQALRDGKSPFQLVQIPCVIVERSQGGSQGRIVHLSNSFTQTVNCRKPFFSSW
inactive: [1] 0.007 | [2] 0.031 | [3] 0.065 | [4] 0.024 | [5] -0.041

PIK3C3 (UniProt Q8NEB9)
inactive: [1] -0.038 | [2] 0.005 | [3] 0.009 | [4] 0.009 | [5] -0.01

PPP2R5C isoform 5 (UniProt Q13362)
inactive: [1] -0.039 | [2] 0.001 | [3] 0.084 | [4] -0.067 | [5] -0.029

PHLDB1 isoform 2 (UniProt Q86UU1)
inactive: [1] -0.006 | [2] 0.073 | [3] 0.081 | [4] 0.008 | [5] 0.002

PDS5A (UniProt Q29RF7)
inactive: [1] -0.34 | [2] 0.066 | [3] 0.096 | [4] 0.038 | [5] -0.105

PDE4DIP isoform 4 (UniProt Q5VU43)
inactive: [1] 0.023 | [2] 0.043 | [3] 0.046 | [4] -0.023 | [5] -0.011

PKN1 isoform 2 (UniProt Q16512)
inactive: [1] -0.077 | [2] 0.079 | [3] 0.069 | [4] 0.015 | [5] 0

PISD (UniProt Q9UG56)
inactive: [1] 0.002 | [2] -0.024 | [3] 0.079 | [4] -0.011 | [5] 0.043

PPP1CA (UniProt P62136)
inactive: [1] 0.003 | [2] 0.022 | [3] 0.025 | [4] 0.016 | [5] 0.015

PMPCB (UniProt O75439)
inactive: [1] 0.005 | [2] 0.111 | [3] 0.01 | [4] 0.012 | [5] -0.053

PRPF40A (UniProt O75400)
inactive: [1] -0.008 | [2] 0.016 | [3] 0.123 | [4] -0.022 | [5] 0.037

PGGHG (UniProt Q32M88)
UniProt Q32M88, sequence (Q32M88 whole entry, looked up): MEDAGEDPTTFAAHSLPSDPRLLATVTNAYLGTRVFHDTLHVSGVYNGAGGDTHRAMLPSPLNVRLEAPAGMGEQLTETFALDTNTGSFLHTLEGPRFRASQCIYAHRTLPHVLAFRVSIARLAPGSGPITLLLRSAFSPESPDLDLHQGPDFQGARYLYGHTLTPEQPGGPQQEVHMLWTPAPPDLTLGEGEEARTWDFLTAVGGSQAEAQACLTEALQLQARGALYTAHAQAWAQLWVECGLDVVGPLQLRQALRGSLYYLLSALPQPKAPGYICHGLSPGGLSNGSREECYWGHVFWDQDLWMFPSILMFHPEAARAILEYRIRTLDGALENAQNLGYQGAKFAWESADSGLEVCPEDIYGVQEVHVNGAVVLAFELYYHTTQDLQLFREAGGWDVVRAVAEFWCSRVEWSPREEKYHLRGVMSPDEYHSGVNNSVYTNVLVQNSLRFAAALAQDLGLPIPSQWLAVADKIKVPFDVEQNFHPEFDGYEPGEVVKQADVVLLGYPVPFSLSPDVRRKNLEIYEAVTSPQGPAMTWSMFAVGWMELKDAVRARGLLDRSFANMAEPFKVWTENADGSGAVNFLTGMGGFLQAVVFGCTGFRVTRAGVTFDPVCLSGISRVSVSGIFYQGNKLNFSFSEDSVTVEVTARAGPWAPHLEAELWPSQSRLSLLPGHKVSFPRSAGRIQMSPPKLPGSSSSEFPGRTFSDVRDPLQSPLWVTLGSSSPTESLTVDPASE
inactive: [1] -0.052 | [2] -0.09 | [3] -0.088 | [4] -0.084 | [5] 0.213

POM121 (UniProt Q96HA1)
UniProt Q96HA1, sequence (Q96HA1 whole entry, looked up): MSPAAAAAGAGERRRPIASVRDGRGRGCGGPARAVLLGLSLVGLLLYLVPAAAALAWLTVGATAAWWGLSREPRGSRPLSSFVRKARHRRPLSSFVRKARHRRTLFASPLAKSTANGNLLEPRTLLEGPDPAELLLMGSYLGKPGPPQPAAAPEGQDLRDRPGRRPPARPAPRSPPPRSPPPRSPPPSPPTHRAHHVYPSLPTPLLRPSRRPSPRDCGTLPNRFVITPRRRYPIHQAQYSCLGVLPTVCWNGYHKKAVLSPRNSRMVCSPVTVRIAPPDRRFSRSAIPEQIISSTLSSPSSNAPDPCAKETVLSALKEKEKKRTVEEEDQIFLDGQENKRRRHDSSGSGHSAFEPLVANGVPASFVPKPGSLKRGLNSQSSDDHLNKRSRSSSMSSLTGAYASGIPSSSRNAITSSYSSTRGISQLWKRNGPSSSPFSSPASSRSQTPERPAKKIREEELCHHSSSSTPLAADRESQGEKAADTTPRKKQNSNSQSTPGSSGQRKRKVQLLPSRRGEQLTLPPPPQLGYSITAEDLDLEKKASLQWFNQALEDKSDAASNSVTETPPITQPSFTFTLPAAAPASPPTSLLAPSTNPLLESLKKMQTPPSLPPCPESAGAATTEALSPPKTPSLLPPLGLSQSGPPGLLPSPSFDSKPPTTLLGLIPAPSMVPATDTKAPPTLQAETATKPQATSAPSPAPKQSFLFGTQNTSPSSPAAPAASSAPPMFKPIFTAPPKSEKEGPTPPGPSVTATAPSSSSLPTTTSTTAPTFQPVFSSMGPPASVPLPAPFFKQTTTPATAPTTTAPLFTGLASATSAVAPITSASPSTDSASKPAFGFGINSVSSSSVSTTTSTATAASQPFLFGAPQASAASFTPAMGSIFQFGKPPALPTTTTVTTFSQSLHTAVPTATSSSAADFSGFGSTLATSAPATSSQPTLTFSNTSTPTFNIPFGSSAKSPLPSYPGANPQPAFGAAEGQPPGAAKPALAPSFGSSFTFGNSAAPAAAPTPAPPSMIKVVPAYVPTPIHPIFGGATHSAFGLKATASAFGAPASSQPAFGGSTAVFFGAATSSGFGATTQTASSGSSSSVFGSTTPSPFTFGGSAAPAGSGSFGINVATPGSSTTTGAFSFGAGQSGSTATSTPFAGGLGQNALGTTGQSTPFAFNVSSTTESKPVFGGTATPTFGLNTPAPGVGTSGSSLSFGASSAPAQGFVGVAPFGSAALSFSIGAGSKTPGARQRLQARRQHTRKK
inactive: [1] 0.023 | [2] -0.033 | [3] 0.026 | [4] 0.054 | [5] -0.002

PUM1 isoform 3 (UniProt Q14671)
inactive: [1] 0.004 | [2] -0.036 | [3] 0.056 | [4] 0.025 | [5] -0.049

POLR2D (UniProt O15514)
inactive: [1] 0.003 | [2] 0.134 | [3] -0.006 | [4] 0.17 | [5] 0.045

PSMD6 (UniProt Q15008)
inactive: [1] 0.019 | [2] -0.088 | [3] -0.116 | [4] -0.006 | [5] 0.001

POMK (UniProt Q9H5K3)
inactive: [1] 0.04 | [2] 0.027 | [3] -0.041 | [4] -0.067 | [5] -0.022

PRKCE (UniProt Q02156)
inactive: [1] -0.065 | [2] 0.033 | [3] 0.071 | [4] 0.018 | [5] 0

PSMD2 (UniProt Q13200)
inactive: [1] 0.026 | [2] -0.097 | [3] -0.059 | [4] 0.008 | [5] 0.016

PRKD2 isoform 3 (UniProt Q9BZL6)
inactive: [1] -0.051 | [2] 0.238 | [3] -0.057 | [4] 0.064 | [5] 0.028

PSMA3 (UniProt H0YJ03)
inactive: [2] 0.193 | [3] 0.119 | [4] 0.048 | [5] 0.034
